Experimental data published in PubChem BioAssay AID624331 (National Center for Advancing Translational Sciences (NCATS), 2012).
Results filed as inconclusive are left out. A number with no mark means an inactive call. Activity calls are given as the source filed them. Calls come from the whole dose curve; as a rule, active = well fitted activation curve with a large enough effect; inconclusive = small, poorly fitted or top-dose-only effect; inactive = no such curve, though single readings can be large or run the other way.

test: qHTS assay for re-activators of p53 using a Luc reporter: Hit Validation with no p53 Expressed; conditions: p53-null cells, luciferase reporter counter-screen; series mostly up to 46.1 µM; activity change, positive = activation: at the top concentration; for activity change, positive = activation: 0% is about no effect
Procedure, shortened: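 Counter-screen of primary hits in a cell line not transfected with p53, in Opti-MEM with 10% FBS; compounds at several concentrations (10 mM stock, 1:5; top 46.1 µM in well), 24 h at 37 deg C, 5% CO2. Luminescence read after 10 min with Amplite reagent.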
Potency is the fitted concentration of half-maximal effect.

Row | SMILES | activity change, positive = activation [%] | Potency
1 | O=C(CN1C(=O)COc2ccccc21)Nc1ccc(F)cc1 | 36.7 | 
2 | O=C(/C=C\Nc1cccc(F)c1)c1ccc2c(c1)OCO2 | -22.4 | 
3 | Cc1c(C(=O)OC2CCC(C)CC2)[nH]c2c1C(=O)CCC2 (centres undefined) | -14.1 | 
4 | Cc1ccc(CCc2nnc(SCC(=O)Nc3cccc(Cl)c3)n2-c2ccccc2)o1 | -44.2 | 
5 | Brc1c(CSc2nc3ccccc3s2)nc2ncccn12 | 60.7 | 
6 | O=C(N/N=C/c1cn(-c2ccccc2)nc1-c1cc2ccccc2o1)c1ccccc1Br | 41.5 | 
7 | COc1ccc2c(c1)Cc1sc(NC(C)=O)nc1-2 | 29.1 | 
8 | C#CC(C)(CC)NC(=O)Cn1nnc(-c2ccc(S(C)(=O)=O)cc2)n1 (centres undefined) | -8.63 | 
9 | CCN(CC)C(=O)CNC(=S)N(CCCN1CCOCC1)Cc1cccs1 | 0.343 | 
10 | CCOc1ccc(OCCSc2nc3ccccc3n2CC(=O)O)cc1 | -31 | 
11 | Cc1ccc2cc(C#N)c(NCc3ccco3)nc2c1 | -25.2 | 
12 | Cc1cc(C(=O)COC(=O)c2ccc(O)cc2)c(C)n1CC(F)(F)F |  | 20.6 µM (active)
13 | COc1ccc(N(C(=O)Nc2ccc(Cl)cc2)C2=NCCC2)cc1 | 38.3 | 
14 | Cc1ccc(-c2nc(-c3cccnc3)no2)c(C)c1 | -3.66 | 
15 | Cc1cccc(NC(=O)c2oc3c(c2C)C(=O)CC(C)(C)C3)n1 | -5.25 | 
16 | CC(=O)Nc1ccc(Nc2cc(C)nc3c(-c4ccccc4)cnn23)cc1 | 44.9 | 
17 | O=C(Oc1c(Cl)cc(Cl)c2cccnc12)c1cccc([N+](=O)[O-])c1 | -64.6 | 
18 | O=C(CCS(=O)(=O)c1ccccc1)Nc1ccc(-c2nc3ccccc3s2)cc1 | 15.9 | 
19 | Cc1ccc(NC(=O)/C=C/c2ccco2)nc1 | 33.2 | 
20 | O=C(COC(=O)c1cn(-c2ccccc2)nc1-c1ccc(F)cc1)Nc1ncc(Cl)cc1Cl | 13.6 | 

Row | SMILES | activity change, positive = activation [%] | Potency
21 | CCOc1ccc(-c2cnc3ccccc3n2)cc1 | -34.8 | 
22 | C/C(=N\NC(=O)c1cc(C)nc2ccccc12)c1ccccn1 | -10.9 | 
23 | Fc1ccc(CCNC(=S)Nc2ccc(F)cc2)cc1 | -12.1 | 
24 | CCOCCCNc1nc2c([nH]1)c(=O)n(C)c(=O)n2C | 46.1 | 
25 | N#C/C(=C\c1ccccc1[N+](=O)[O-])c1nc(C2CC2)cs1 |  | 11.6 µM (active)
26 | NC(=O)c1ccc(-n2c(CCC(=O)O)ccc2-c2cccs2)cc1 | 6.11 | 
27 | c1ccc(-c2ccc(-c3ccccn3)nn2)nc1 | 35.1 | 
28 | CC1CC1C(=O)Nc1nc2ccc(S(C)(=O)=O)cc2s1 (centres undefined) | 46.1 | 
29 | Cc1ccc(OCC(=O)Nc2ccc(Cl)cc2)c([N+](=O)[O-])n1 | 3.05 | 
30 | O=C1NC(c2ccc(Br)cc2)=N/C1=C/c1ccco1 | 14.3 | 
31 | COc1cccc(/C=N/Nc2cc(-n3nc(C)cc3-c3ccccc3)ncn2)c1O | 63.3 | 
32 | Cc1ccc(C(=O)N2CC(=O)Nc3ccc(F)cc3C2c2ccc(F)cc2)cc1[N+](=O)[O-] (centres undefined) | -57 | 
33 | COc1ccc2c(=O)c(-c3nc(C)cs3)coc2c1 | -21.3 | 
34 | O=C(CSc1nnc(-c2ccc3c(c2)OCCO3)o1)N1CCCC1 | 21.1 | 
35 | OC(COc1ccc2cc(Br)ccc2c1)CN1CCCC1 (centres undefined) | 66.1 | 
36 | CC(C)(C)c1nnc(SCC(=O)c2ccccc2)n(N)c1=O | -1.02 | 
37 | CC(C)(C)c1nnc(N/N=C/c2cc(Br)ccc2O)n(N)c1=O | -30.3 | 
38 | OC1(C2(O)CC(c3ccccc3)ON2)CCCCC1 (centres undefined) | 33.1 | 
39 | Cc1cc(C(c2nnnn2Cc2ccccc2)N2CCOCC2)c(C)n1-c1ccc2c(c1)OCO2 (centres undefined) | 35.8 | 
